Measured values taken from PubChem BioAssay AID624263 (National Center for Advancing Translational Sciences (NCATS), 2012).
Out of some 410,000 compounds screened, about 820 (0.2%) were called active. Another 2% or so got no clear call; they are omitted. Calls follow the shape of the dose curve; as a rule, active = well fitted activation curve with a large enough effect; inconclusive = small, poorly fitted or top-dose-only effect; inactive = flat fitted curve, though single readings scatter; cell line not stated here. The entries come from a sample that favours actives as a whole.

Test: A Quantitative High throughput Screen to Identify Chemical Modulators of PINK1 Expression; also: nearly all actives have a fitted effect of over 65% in size; as to activation (PINK1 increase): % of control where 0% means no effect
Settings: PINK1 immunofluorescence, high-content cytometry, 24 h; series mostly up to 76.6 µM; activation (PINK1 increase): at the top concentration
Text: The overall goal of this project is to develop new tools for understanding and treating the mitochondrial basis for neurodegenerative disease such as Parkinson's disease (PD). The PINK1 campaign was developed from recent data pointing towards mitochondrial dysfunction as a major contributor to dopaminergic neuron loss. The discovery of PINK1/Parkin mediated mitophagy has highlighted the potential for mitochondrial quality control as a novel target for therapeutic intervention. […] A second aim of this project is the development of chemical probes to study the mechanics of mitochondrial quality control. As the PINK1/Parkin mitophagy pathway is a relative recent discovery, no specific chemical probes are available that modulate the process. Presently, only crude tools that cause nonspecific mitochondrial damage are available. To advance the understanding of mitophagy, specific, well characterized chemicals that target various steps of mitophagy regulation need to be developed. New chemical probes may have the ability to dynamically manipulate mitophagy in model organisms such as rodents and zebrafish, advancing our understanding of the process in development and disease. This HTS campaign seeks to discover an activator of PINK1 expression by modulation at the level of post-translational processing.
The PINK1 assay determines the amount and localization of PINK1 protein in a cell using a combination of immunofluorescence and cell staining. The goal of the assay is to determine small molecules that can increase the expression of Pink1 on or inside the cell's mitochondria (ideally without mitochondrial depolarization) using a stable cell line. Since PINK1 protein is rapidly degraded in un-perturbed cells, compounds that induce the enhancement of PINK1 protein expression are identified by determining PINK1 immunofluorescence in conjunction with a mitochondrial, cell, and nuclear marker post fixation. To facilitate rapid high content screening, the primary assay is run in a decision-based HTS mode where compound titration data collected by laser-scanning microplate cytometers is processed and only promising compound series are passed off for high content drill down.
1 Add cells to black, clear-bottom, low-base 1536-well plates 6 uL (250 cells/well)
2 Incubate in TC incubator (12 hours)
3 Pin compounds or DMSO controls 23 nL (5 concentrations per compound set)
4 Dispense CCCP to control columns
5 Incubate in TC incubator 24 hours
6 Aspirate media and fix cells (5 uL of fixative containing nuclear dye)
7 Incubate 15 minutes at RT
8 Wash in PBSTween (12 uL/well)
9 Wash in PBSTriton (12 uL/well)
10 Aspirate wash and add Blocking buffer (4 uL/well)
12 Aspirate block and add primary antibodies 3.5 (uL/well)
13 Incubate 12 hours at 10 degrees C
14 Wash in PBSTween-20 two times (12 uL/well)
15 Aspirate wash and add secondary antibodies (12 uL/well)
17 Wash in PBSTween (12 uL/well)
18 Wash in PBSTween with cell stain (12 uL/well)
19 Read plates on Acumen EX3 and determine Wells2Cells coordinates
Potency is read from the fitted curve at half-maximal effect.

Structure (SMILES) | activation (PINK1 increase) | Potency
CC(/C=C/c1ccco1)=N/NC(=O)C1COc2ccccc2O1 (configuration not stated) | 9.76% (inactive) | –
CS(=O)(=O)c1ccccc1C(=O)Nc1ccc2sccc2c1 | 1.33% (inactive) | –
CCc1noc(C)c1C(=O)NCCN1Cc2cc(OC)ccc2OC(CC)C1 (configuration not stated) | -0.237% (inactive) | –
COc1ccc(Cl)cc1-c1cc(C(=O)Nc2cc(OC)c(OC)c(OC)c2)[nH]n1 | -1.2% (inactive) | –
COC(=O)C1CCCCN1Cc1ccc2c(c1)CN(Cc1cc(OC)c3c(c1)OCO3)CCO2 (configuration not stated) | 0.531% (inactive) | –
O=C(c1cc(C(F)(F)F)cc(C(F)(F)F)c1)N1CCC[C@@]2(CCN(c3ccccn3)C2)C1 | 1.27% (inactive) | –
CN1CCCCCC1C(=O)NCCN1Cc2ccccc2OC(c2ccsc2)C1 (configuration not stated) | -0.383% (inactive) | –
CCc1ccc2c(c1)cc(CN(C(=S)Nc1ccccc1Cl)C1CC1)c1nnnn12 | – | 12.6 µM (active)
Cc1oc(-c2cccc(NC(=O)c3ccccc3)c2)nc1CNC(=O)c1cnc2ccccn2c1=O | 0.787% (inactive) | –
COc1ccc(F)c(CN2CCC3(CCC(CNC(=O)c4ccn(C)n4)O3)CC2)c1 (configuration not stated) | -0.704% (inactive) | –
O=C(CN1Cc2ccccc2OC(c2ccccc2)C1)N1CCCCC1c1cccnc1 (configuration not stated) | 0.558% (inactive) | –
O=C(Nc1ccc2ccccc2c1)Nc1ccc2snnc2c1 | – | 44.7 µM (active)
CC(C)C(=O)NC(C)c1nnc2n1CCN(Cc1cccc3ncccc13)CC2 (configuration not stated) | -0.848% (inactive) | –
COc1ccccc1-c1ccnc(-n2ncc(C(=O)NCCc3ccncc3)c2C)n1 | 1.69% (inactive) | –
Nc1ccc(/C=C/c2ccnc3ccccc23)c([N+](=O)[O-])c1 | 13.3% (inactive) | –
CN(C)C(=O)[C@@H]1C[C@@H](Sc2nc3ccccc3[nH]2)CN1Cc1ccc(Cl)cc1 | -0.905% (inactive) | –
COc1ccc(-n2c(CNC(=O)c3cc(C(F)(F)F)ccc3Cl)nnc2SC)cc1 | -0.22% (inactive) | –
Cc1ccc(C)c(NC(=O)C2CC(=O)N(C(C)C)C2)c1 (configuration not stated) | 1.52% (inactive) | –
CCOC(=O)N1CCC(N2CCOc3ccc(CN4CCC(O)(c5cccnc5)CC4)cc3C2)CC1 | 0.385% (inactive) | –
CCOc1ccc2nc(N3CCCN(CCCn4cccn4)CC3)nc(C)c2c1 | -0.633% (inactive) | –
COc1ccccc1C1CN(CCNC(=O)C2=CCCC2)Cc2ccccc2O1 (configuration not stated) | 2.63% (inactive) | –

Structure (SMILES) | activation (PINK1 increase) | Potency
COc1ccc(C(=O)N2CCC3(CC2)CCN(c2ccccn2)CC3)cc1 | -0.552% (inactive) | –
COc1ccc(CN(C)CCn2cc(C(=O)N3CCSCC3)nn2)cc1C | -0.0428% (inactive) | –
Oc1c(Cl)cc(Cl)c(Cl)c1Cc1c(O)c(Cl)cc(Cl)c1Cl | – | 2.82 µM (active)
O=c1c(CN2CCOc3ccc(CN4CCC(Oc5cccnc5)CC4)cc3C2)coc2ccccc12 | -0.312% (inactive) | –
CC(=O)Nc1ccccc1-c1nc(CNC(=O)c2ccc(Cl)cc2)c(C)o1 | 0.266% (inactive) | –
COC(=O)c1sc(NC(=O)c2csc3c2CCCC3)nc1C | – | 10 µM (active)
COC(=O)c1c(OCc2ccc(F)cc2)cc(=O)n2c1CCN(Cc1ccc3cccnc3c1)CC2 | 0.408% (inactive) | –
CC(=O)Nc1cc(C(=O)N2CCc3c(Cl)cccc3C2)cc2ncn(CCc3ccccn3)c12 | -0.966% (inactive) | –
CC(C)c1cc(C(=O)N2CCOc3ccc(CN4CCC(Oc5cccnc5)CC4)cc3C2)n[nH]1 | 0.462% (inactive) | –
CC1(C(=O)NCCc2c[nH]c3ccccc23)C=CC2(CCCCC2)N1C(=O)c1ccccc1 (configuration not stated) | -0.269% (inactive) | –
COc1ccccc1C1CN(Cc2ccccc2O)Cc2ccccc2O1 (configuration not stated) | 0.0982% (inactive) | –
COc1ccc(CN2CCC3(CCC(CNC(=O)c4ccco4)O3)CC2)cc1OC (configuration not stated) | 1.17% (inactive) | –
COC(=O)c1ccccc1C(=O)NCc1nc(N2CCCC2)c2cccc(C)c2n1 | -0.339% (inactive) | –
O=C(NCCCNc1ccc([N+](=O)[O-])cc1Cl)c1ccccc1F | -0.842% (inactive) | –
CCOc1ccc(CCNC(=O)c2csc3c2CCCCC3)cc1 | 2.82% (inactive) | –
O=c1c2ccccc2nc2n1C1(CCCCC1)Cc1ccccc1-2 | – | 4.47 µM (active)
Cc1ccc(C)c(NC(=S)NCC(c2cccnc2)N2CCOCC2)c1 (configuration not stated) | -1.64% (inactive) | –
COc1cccc(CN2CCC3(CC2)c2ccccc2[C@@H](NC(=O)c2ccccc2OC)[C@@H]3O)c1 | 2.04% (inactive) | –
C=CCn1c(C)cc(C2=NNC(=NCC)SC2)c1C | 0.36% (inactive) | –
Oc1c(Br)cccc1/C=N/Nc1c(F)c(F)c(F)c(F)c1F | – | 39.8 µM (active)
Cc1ccnc(SCC(=O)Nc2cccc(S(=O)(=O)N3CCOCC3)c2)n1 | 1.18% (inactive) | –

Structure (SMILES) | activation (PINK1 increase) | Potency
O=C(CSc1nc2cc3c(cc2c(=O)n1CCC1=CCCCC1)OCO3)NCc1ccco1 | 11.5% (inactive) | –
Cc1ccc(C(=O)Nc2cccc(-c3nc(CNC(=O)c4ccccc4-n4cccn4)c(C)o3)c2)s1 | 1.36% (inactive) | –
O=C(CNS(=O)(=O)c1cccc(C(F)(F)F)c1)Nc1ccccc1F | – | 10 µM (active)
Cc1cccc(CNC(=O)c2cnn(-c3nccc(-c4ccccc4F)n3)c2C2CC2)n1 | -0.292% (inactive) | –
COc1cc(=O)n2c(c1C(=O)NCc1ccco1)CCN(Cc1ccccc1)CC2 | -0.574% (inactive) | –
COc1ccccc1CNc1cc(-c2ccccc2CN(C)C)ncn1 | 0.0313% (inactive) | –
Cc1cc(C)cc(CN2CCc3nnc(C(NS(C)(=O)=O)C(C)C)n3CC2)c1 (configuration not stated) | -0.82% (inactive) | –
Cc1cnc(C)c(-c2cc(F)c3c(c2)CC(CNC(=O)c2cccc(Cn4cccn4)c2)O3)n1 (configuration not stated) | 0.0853% (inactive) | –
Cc1ccc(-c2ccc(C(=O)N3CCc4nnc(CNC(=O)c5ccccc5)n4CC3)cc2)cc1 | 0.715% (inactive) | –
COc1ccccc1C(=O)N[C@@H]1c2ccccc2C2(CCN(C(=O)c3csnn3)CC2)[C@H]1OC | -0.317% (inactive) | –
COc1ccccc1CNc1nc(-c2c(C)noc2C)nc2ccccc12 | 2.49% (inactive) | –
COc1ccccc1CNc1ncncc1-c1cccnc1 | -0.566% (inactive) | –
COc1ccc2cc(-c3nc(Cl)c4c5c(sc4n3)CC(C)CC5)c(=O)oc2c1 (configuration not stated) | – | 15.8 µM (active)
O=C(CCN1Cc2ccccc2OC(c2ccccc2)C1)N[C@@H]1CS(=O)(=O)C[C@H]1O (some centres not stated) | -0.62% (inactive) | –
O=C1CCN(Cc2ccc(-c3ccccc3)cc2)CCN1Cc1ccccn1 | 0.935% (inactive) | –
O=C(CCc1ccccc1)Nc1ccc(NC(=O)C2CC2)nc1 | -1.31% (inactive) | –
CCC(=O)Nc1cccc(NC(=O)CSc2nnc(-c3ccc(NS(C)(=O)=O)cc3)n2C)c1 | -1.24% (inactive) | –
COc1ccc(CN2CCOc3c(cc(-c4ncc(C(F)(F)F)cc4Cl)cc3OCC3CCCO3)C2)c(O)c1 (configuration not stated) | 0.559% (inactive) | –
CCN1CC=C2C(C#N)=C(N)C(C#N)(C#N)[C@H](c3ccoc3)[C@H]2C1 | – | 39.8 µM (active)
CCOC(=O)c1ccc(NC(=O)c2csc3c2CCCCC3)cc1 | 3.73% (inactive) | –
